The record followed here is PubChem BioAssay.

Records with an inconclusive call do not appear. Calls of active or inactive are those of the source.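 How the source made its calls, unless noted: active means efflux inhibition above 0.42, the validation set average plus 4 SD; inconclusive means no clear call, values can overlap the other calls; inactive means the rest.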

Assay [1] can be described thus: rapamycin-like changes in RPL19A-GFP expression – cell-based, S. cerevisiae, multiplex flow cytometry, primary screen (AID 1862; in the data active means percent of DMSO control GFP below about 86%;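 further: lower values mimic rapamycin by blocking the RPL19A rise seen in DMSO cells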). The following applies: S. cerevisiae RPL19A-GFP strain, flow cytometry fluorescence, 3 h; at 10 µM; stronger effect = lower value. A general note: A flow cytometer gives signals particle by particle.
Assay [2] in a line: TOR pathway GLN3 branch reporter MEP2-GFP changes – S. cerevisiae, multiplex flow cytometry, primary screen (AID 1867;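 active means GFP response, as percent of the DMSO control, above the screen-wide mean plus 3 SD, about 139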;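 further: median GFP channel fluorescence of barcode-gated MEP2-GFP cells measured by flow cytometry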). The note with it: S. cerevisiae MEP2-GFP strain, 3 h, at 10 µM, stronger effect = higher value, 100% means same as DMSO wells.
The nature of assay [3]: TOR pathway RTG branch CIT2 reporter changes – S. cerevisiae, GFP fusion, multiplex flow cytometry, primary screen (AID 1870;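 active means percent response above a set limit, the screen-wide mean plus 3 SD, cut at about 130% in these data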;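 further: barcoded CIT2-GFP strain pooled with four other GFP strains with rapamycin as positive control; median GFP fluorescence per well over plate mean of DMSO wells so 100% = DMSO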). The note with it: S. cerevisiae CIT2-GFP expression, 3 h, at 10 µM, stronger effect = higher value.
Assay [4] in a line: TOR pathway LAP4-GFP level changes – S. cerevisiae, multiplex flow cytometry, primary screen (AID 1873;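 active means GFP signal, as percent of the solvent control, above the screen mean plus 3 SD, about 149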). The note with it: S. cerevisiae LAP4-GFP expression, 3 h, at 10 µM, stronger effect = higher value.
Assay [5] can be described thus: yeast AGP1-GFP level changes, GLN3 branch – cell-based, multiplex flow cytometry, S. cerevisiae, primary screen (AID 1887;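 active means GFP signal above the screen-wide mean plus 3 SD, that is over about 124.5% of the solvent control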;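 further: AGP1-GFP fusion strain of S. cerevisiae within a five-strain barcoded multiplex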). The following applies: 3 h, at 10 µM, stronger effect = higher value.
Assay [6] can be described thus: reduced mouse 2C T cell binding to pMHC/ICAM-1 vesicles – MLPCN validation set, flow cytometry, LFA-1/ICAM-1 modulator project, pilot screen (AID 2523;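 active means response below a set limit, under 55% cells CD8-positive and vesicle-bound, and CD8 cells' 90th-percentile brightness under 279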;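 on vesicle binding response: mean PE anti-B7-1 fluorescence of CD8+ cells relative to row control; 100% = QL9-loaded vesicles with DMSO vehicle in the same plate row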). The following applies: 2C mouse CD8+ T cells, at 7 µM, stronger effect = lower value; double positive events: measured here: CD8+/vesicle+ event percentage.
For assay [7], the target named is Integrin beta-1 (Homo sapiens) + Integrin alpha-4 (Homo sapiens) (UniProt P13612+P05556). In words: alpha4beta1 integrin LIBS antibody binding reduction – U937 cells, HUTS-21 mAb, flow cytometry, validation set, VLA-4 allosteric modulator project, pilot screen (AID 2674;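 active means inhibition above 50%, about 3 SD of the validation set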;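 further: antibody binding induced by the VLA-4 ligand LDV present at three times its Kd; 0% = LDV ligand with antibody and no compound and 100% = antibody without LDV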). The following applies: HUTS-21 LIBS mAb binding, at 6.7 µM, stronger effect = higher value, binding induced by LDV ligand.

Assay [8] is described as follows: calorie-restriction mimetic ROS inhibitors, yeast – validation compound set, pilot screen (AID 2706;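 active means superoxide response below 65% of plate, a cut near 3 SD across the whole screen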;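 further: yeast exposed to compound for one week at 30 degrees C before staining; 100% = mean of all compound wells on the same plate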). The note with it: S. cerevisiae aging, superoxide DHE fluorescence; at 10 µM; stronger effect = lower value.
The target of assay [9] is Beta-adrenergic receptor kinase 1 (Homo sapiens) (UniProt P25098). In words: GRK2 binders displacing RNA aptamer, biochemical, validation, human GRK2, bead flow cytometry (AID 488806;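 active means aptamer binding inhibition above 30%, about 3 SD of noise from non-fluorescent compounds; inactive means inhibition at or below 30%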). The note with it: bead-bound GRK2, FAM-aptamer displacement, at 10 µM, stronger effect = higher value.
Assay [10] has as its target Beta-2 adrenergic receptor (Homo sapiens) (UniProt P07550). In words: agonist-induced loss of surface beta2AR – cell-based, FAP fluorogen, flow cytometry, validation set, pilot screen (AID 504459;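 active means percent response above 42, roughly 3 SD of non-fluorescent test compounds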;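 further: agonist-driven loss of surface beta2AR via internalization measured by FAP dye flow cytometry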). The note with it: Am2.2-beta2AR cells, at 10 µM, stronger effect = higher value.
The target of assay [11] is AP-2 complex subunit beta (Homo sapiens) (UniProt P63010). In words: beta-arrestin/AP2 interaction blockers – biochemical, validation set, GST-AP2 beads, flow cytometry, pilot screen (AID 504541;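 active means inhibition above 54%, about 3 SD of non-fluorescent compounds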;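 further: AP2 carries R879A mutation and is captured from E. coli lysate; bead-bound FITC arrestin peptide fluorescence measuring arrestin peptide binding to AP2; 0% = DMSO wells and 100% = excess unlabeled arrestin peptide control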). The following applies: FITC arrestin peptide, at 10 µM, stronger effect = higher value, AP2 beta2 appendage fragment, R879A mutant.
Assay [12] can be described thus: cytosolic pH regulators acting via V-ATPase – S. cerevisiae, pHLuorin, HTS validation (AID 504600; in the data active means response above about 15%;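 further: plate controls were DMSO for no effect and reference compound for full effect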). The note with it: V-ATPase proton transport, at 10 µM, stronger effect = higher value.
The test system of assay [13] is anti-desmoglein-3 scFv antibody binding to human DSG3. In words: blockers of pathogenic pemphigus antibody–desmoglein-3 binding – biochemical, validation compound set, bead-based, flow cytometry, pilot screen (AID 588368;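 active means binding below the plate cutoff, the plate median minus 3 SD, with a reading above zero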;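 further: signal is the median channel fluorescence of bead-bound GFP antibody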). The following applies: Protein G beads, DSG3-Fc, scFv-GFP binding, at 10 µM, stronger effect = lower value.
Assay [14] is described as follows: Nile Red efflux blockade in pump-expressing yeast – validation compound set, multiplex, phenotypic, pilot screen (AID 588506).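 Further: Nile Red retained in cells so higher fluorescence means more efflux inhibition; 0 = negative control wells and 1 = enniatin B 25 µM full block.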 The note with it: S. cerevisiae pump-expressing triplex, Nile Red efflux flow cytometry; at 10 µM; stronger effect = higher value; the pumps come from Candida albicans.
For assay [15], the target named is ATP-binding cassette sub-family B member 6 (Homo sapiens) (UniProt Q9NP58). In words: blockers of ABCB6-driven porphyrin uptake – K562-ABCB6 cells, flow cytometry, validation set, pilot screen (AID 588550;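 active means inhibition above the screen-wide mean plus 3 SD, about 51%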;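 further: 0% = DMSO wells and 100% = benzethonium chloride 70 µM positive control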). The following applies: K562-ABCB6 porphyrin accumulation, 1 h, at 10 µM, stronger effect = higher value.
The nature of assay [16]: AML differentiation inducers, ER-HoxA9 marrow cells – cell-based, GFP/MAC1 double positive, flow cytometry, validation set, primary screen (AID 588685;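 active means differentiation response of at least 50%, scaled between solvent and reference control, from cells with both markers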;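 further: compound exposure lasts four days before antibody staining and flow analysis; 0% = DMSO wells and 100% = 5 µM fulvestrant positive control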). The following applies: stronger effect = higher value, normalized: vehicle 0, fulvestrant 100.

Integrin beta-1 (Homo sapiens) + Integrin alpha-4 (Homo sapiens), sequence (P05556 whole entry, looked up): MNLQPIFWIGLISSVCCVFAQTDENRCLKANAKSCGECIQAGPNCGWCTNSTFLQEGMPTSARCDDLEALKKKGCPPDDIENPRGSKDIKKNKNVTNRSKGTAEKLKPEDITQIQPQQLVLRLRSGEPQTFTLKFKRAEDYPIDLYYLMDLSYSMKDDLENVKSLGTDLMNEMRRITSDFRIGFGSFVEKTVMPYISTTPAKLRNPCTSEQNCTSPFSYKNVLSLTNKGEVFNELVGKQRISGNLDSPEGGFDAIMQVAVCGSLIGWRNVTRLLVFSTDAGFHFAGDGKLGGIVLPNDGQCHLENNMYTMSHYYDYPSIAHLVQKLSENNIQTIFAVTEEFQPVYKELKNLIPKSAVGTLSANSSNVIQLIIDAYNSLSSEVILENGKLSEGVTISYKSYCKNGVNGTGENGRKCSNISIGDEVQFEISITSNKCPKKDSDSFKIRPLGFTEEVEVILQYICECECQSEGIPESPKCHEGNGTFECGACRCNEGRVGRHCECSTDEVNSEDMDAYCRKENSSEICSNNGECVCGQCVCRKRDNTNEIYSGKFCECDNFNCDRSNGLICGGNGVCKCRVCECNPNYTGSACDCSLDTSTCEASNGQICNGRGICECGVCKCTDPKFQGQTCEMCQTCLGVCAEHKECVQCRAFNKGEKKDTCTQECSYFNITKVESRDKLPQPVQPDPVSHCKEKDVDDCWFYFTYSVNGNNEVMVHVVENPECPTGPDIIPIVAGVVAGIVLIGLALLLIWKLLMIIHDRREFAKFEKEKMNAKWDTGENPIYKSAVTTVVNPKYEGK
Integrin beta-1 (Homo sapiens) + Integrin alpha-4 (Homo sapiens), sequence (P13612 whole entry, looked up): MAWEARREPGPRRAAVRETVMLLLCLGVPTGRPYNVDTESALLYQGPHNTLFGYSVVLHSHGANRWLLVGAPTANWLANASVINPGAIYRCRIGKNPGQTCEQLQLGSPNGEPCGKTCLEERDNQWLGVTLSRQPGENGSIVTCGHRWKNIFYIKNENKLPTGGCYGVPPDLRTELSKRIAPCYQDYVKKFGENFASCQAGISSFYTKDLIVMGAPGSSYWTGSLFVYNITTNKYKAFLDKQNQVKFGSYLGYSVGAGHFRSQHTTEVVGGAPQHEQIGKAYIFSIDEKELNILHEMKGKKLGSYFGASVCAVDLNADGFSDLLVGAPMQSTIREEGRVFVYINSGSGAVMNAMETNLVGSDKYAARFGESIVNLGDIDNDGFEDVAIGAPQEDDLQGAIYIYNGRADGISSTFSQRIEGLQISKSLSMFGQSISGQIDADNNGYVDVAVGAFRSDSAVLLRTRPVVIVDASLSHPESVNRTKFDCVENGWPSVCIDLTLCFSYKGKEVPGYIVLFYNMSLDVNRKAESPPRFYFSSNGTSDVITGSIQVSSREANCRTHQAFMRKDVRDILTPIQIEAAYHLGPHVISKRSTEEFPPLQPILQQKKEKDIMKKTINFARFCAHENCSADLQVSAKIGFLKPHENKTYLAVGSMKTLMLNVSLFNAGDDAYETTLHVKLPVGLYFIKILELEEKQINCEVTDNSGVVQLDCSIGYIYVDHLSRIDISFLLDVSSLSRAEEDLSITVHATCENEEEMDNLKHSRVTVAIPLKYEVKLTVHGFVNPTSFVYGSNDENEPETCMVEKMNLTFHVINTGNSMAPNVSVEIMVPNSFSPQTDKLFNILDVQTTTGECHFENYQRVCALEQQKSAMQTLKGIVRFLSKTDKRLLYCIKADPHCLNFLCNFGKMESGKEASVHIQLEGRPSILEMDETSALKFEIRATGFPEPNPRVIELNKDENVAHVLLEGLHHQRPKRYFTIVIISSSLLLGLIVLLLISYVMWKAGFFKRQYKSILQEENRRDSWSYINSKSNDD
AP-2 complex subunit beta (Homo sapiens), sequence (P63010 whole entry, looked up, the tested form may be a part, one chain of several): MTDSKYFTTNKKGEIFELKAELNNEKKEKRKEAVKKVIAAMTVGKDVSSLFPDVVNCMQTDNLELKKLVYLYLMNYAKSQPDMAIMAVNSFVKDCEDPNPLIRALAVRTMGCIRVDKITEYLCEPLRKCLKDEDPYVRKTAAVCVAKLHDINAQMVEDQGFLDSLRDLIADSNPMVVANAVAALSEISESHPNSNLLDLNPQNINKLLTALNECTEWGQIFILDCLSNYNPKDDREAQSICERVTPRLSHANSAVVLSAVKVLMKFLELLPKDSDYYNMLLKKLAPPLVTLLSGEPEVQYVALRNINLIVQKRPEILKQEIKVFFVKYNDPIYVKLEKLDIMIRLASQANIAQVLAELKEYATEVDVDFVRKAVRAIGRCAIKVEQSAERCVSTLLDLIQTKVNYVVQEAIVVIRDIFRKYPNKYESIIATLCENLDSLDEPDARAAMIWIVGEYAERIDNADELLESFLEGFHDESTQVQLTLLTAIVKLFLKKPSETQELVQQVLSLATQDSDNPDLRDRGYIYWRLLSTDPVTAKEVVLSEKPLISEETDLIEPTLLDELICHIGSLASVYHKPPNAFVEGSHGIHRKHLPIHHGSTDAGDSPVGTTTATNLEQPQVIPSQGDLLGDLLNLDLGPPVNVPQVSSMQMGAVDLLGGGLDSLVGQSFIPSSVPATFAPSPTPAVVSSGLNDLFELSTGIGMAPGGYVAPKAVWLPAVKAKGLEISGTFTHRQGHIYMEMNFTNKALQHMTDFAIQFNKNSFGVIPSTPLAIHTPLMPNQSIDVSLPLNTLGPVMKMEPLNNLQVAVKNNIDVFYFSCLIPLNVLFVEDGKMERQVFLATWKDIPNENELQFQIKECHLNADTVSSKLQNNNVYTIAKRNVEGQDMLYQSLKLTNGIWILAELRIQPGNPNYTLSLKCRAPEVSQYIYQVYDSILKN
ATP-binding cassette sub-family B member 6 (Homo sapiens), sequence (Q9NP58 whole entry, looked up): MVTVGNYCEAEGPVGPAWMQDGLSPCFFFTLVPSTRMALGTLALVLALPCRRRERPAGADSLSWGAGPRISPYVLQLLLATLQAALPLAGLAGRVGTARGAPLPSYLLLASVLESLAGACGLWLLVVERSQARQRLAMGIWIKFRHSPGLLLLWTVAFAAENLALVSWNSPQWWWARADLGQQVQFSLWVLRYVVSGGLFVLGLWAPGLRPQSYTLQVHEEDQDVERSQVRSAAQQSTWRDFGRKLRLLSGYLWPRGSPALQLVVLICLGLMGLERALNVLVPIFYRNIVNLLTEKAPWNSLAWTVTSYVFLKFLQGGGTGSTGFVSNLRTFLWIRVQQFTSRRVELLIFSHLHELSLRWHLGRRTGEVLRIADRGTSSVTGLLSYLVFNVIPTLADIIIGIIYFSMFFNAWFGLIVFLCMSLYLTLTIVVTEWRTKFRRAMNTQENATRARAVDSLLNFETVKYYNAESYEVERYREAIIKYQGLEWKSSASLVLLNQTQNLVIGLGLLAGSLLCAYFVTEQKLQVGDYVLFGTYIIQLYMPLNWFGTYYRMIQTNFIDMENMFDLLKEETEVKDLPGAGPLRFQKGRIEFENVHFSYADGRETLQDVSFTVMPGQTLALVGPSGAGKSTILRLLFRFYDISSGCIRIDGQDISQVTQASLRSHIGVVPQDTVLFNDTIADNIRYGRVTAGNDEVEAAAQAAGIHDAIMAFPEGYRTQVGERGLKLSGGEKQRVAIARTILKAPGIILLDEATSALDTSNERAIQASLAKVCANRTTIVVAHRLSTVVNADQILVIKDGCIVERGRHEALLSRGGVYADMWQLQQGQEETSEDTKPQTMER
Beta-2 adrenergic receptor (Homo sapiens), sequence (P07550 whole entry, looked up): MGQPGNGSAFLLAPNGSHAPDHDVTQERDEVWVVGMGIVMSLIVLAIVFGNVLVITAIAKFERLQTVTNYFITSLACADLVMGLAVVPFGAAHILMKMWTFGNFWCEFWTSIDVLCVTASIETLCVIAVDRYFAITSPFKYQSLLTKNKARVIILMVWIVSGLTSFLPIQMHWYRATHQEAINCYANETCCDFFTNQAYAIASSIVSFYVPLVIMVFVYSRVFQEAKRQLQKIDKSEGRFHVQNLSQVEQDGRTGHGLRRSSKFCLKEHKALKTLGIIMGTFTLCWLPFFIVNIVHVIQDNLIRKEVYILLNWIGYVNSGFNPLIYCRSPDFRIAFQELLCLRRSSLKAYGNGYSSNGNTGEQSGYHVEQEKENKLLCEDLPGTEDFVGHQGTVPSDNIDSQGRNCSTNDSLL
Beta-adrenergic receptor kinase 1 (Homo sapiens), sequence (P25098 whole entry, looked up): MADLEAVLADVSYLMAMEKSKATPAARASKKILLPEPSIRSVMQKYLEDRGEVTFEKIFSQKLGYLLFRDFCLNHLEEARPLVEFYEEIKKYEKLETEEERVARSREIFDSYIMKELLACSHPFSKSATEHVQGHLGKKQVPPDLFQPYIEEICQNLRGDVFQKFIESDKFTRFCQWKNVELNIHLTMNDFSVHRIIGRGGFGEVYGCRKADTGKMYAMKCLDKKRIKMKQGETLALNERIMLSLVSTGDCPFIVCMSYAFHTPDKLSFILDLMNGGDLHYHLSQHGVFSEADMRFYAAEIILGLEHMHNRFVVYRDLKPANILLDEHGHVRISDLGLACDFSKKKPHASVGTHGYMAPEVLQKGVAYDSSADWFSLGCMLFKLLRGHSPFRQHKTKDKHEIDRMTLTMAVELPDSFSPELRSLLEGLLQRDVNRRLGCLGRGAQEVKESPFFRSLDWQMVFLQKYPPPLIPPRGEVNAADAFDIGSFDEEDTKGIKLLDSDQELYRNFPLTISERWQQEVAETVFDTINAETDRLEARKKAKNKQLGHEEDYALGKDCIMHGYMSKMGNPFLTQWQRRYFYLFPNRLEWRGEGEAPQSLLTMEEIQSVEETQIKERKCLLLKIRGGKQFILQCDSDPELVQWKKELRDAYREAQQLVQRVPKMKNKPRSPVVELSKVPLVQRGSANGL

Take `O=C(NCCc1c[nH]c2ccccc12)c1cccnc1`: the percent of DMSO control GFP in assay [1] is 101% (inactive). Further, the GFP response vs DMSO in [2] is 101% (inactive); in assay [4], 113% (inactive). Besides, in [3], the percent response of DMSO control is 98.6% (inactive). Moreover, the GFP response, % of DMSO in [5] is 103% (inactive). The double positive events in [6] is 61.5%. In addition, in assay [6], the vesicle binding response was 188% (inactive). Further, the inhibition – broadly, the change of the read-out against control, counted positive when it falls – is 2.3% (inactive) in assay [7], 17.6% (inactive) in [11] and 6% (inactive) in [15]. The superoxide response (% of plate) in [8] was 93.7% (inactive). In assay [9], the aptamer binding inhibition is 3% (inactive). For the same compound, the results for the response in assay [10] and in [12] were -0.09% (inactive) and -6.3% (inactive), respectively. In assay [13], the binding (% of control) was 90.1% (inactive). The efflux inhibition (fraction of control) in assay [14] is 0.3 (inactive). Further, the differentiation response in [16] was 12% (inactive).
Regarding `Cc1nc(NCc2ccco2)c(C#N)c2c1COC(C)(C)C2`, the percent of DMSO control GFP in assay [1] was 102% (inactive). The GFP response vs DMSO was 98.7% (inactive) in assay [2] and 102% (inactive) in assay [4]. Further, in assay [3], the percent response of DMSO control is 96.5% (inactive). Moreover, in assay [5], the GFP response, % of DMSO was 92.4% (inactive). The same compound came in with a double positive events in assay [6] of 57.7%. The vesicle binding response in [6] was 99.2% (inactive). Further, the figures for the inhibition in assay [7], in assay [11] and in assay [15] were -9.13% (inactive), -2% (inactive) and 15% (inactive), respectively. Moreover, the superoxide response (% of plate) in [8] is 123% (inactive). The aptamer binding inhibition in assay [9] is 4% (inactive). Also, the response in assay [10] is 7.11% (inactive); in [12] it was 12% (inactive). For the same compound, in [13], the binding (% of control) was 98.8% (inactive). Moreover, the efflux inhibition (fraction of control) in [14] was -0.31 (inactive). Besides, the differentiation response in [16] was -1.65% (inactive).
As to `Cc1ccc(C)c(OCCCC(C)(C)C(=O)O)c1`, the percent of DMSO control GFP in assay [1] is 98% (inactive). The GFP response vs DMSO in assay [2] was 97.2% (inactive); in assay [4], 122% (inactive). For the same compound, in assay [3], the percent response of DMSO control was 95.4% (inactive). Also, the GFP response, % of DMSO in assay [5] was 89.6% (inactive). The double positive events in assay [6] amounted to 62.8%. In addition, the vesicle binding response in assay [6] was 203% (inactive). The inhibition in [7] is -0.45% (inactive); in [11] it was -6.6% (inactive); in assay [15], 10% (inactive). In [8], the superoxide response (% of plate) was 104% (inactive). The aptamer binding inhibition in assay [9] is 4% (inactive). Also, the response is -7.3% (inactive) in assay [10] and 4.38% (inactive) in assay [12]. The binding (% of control) in assay [13] was 96.4% (inactive). In addition, the efflux inhibition (fraction of control) in [14] is 0.05 (inactive). For the same compound, in [16], the differentiation response was 6.11% (inactive).
Consider `COc1ccc(NC(=O)C2CCCN2C(=O)OC(C)(C)C)cc1` (stereo not drawn), for which, in assay [1], the percent of DMSO control GFP was 102% (inactive). In addition, the results for the GFP response vs DMSO in assay [2] and in [4] were 102% (inactive) and 92.3% (inactive), respectively. For the same compound, in [3], the percent response of DMSO control was 100% (inactive). Further, in assay [5], the GFP response, % of DMSO was 99.9% (inactive). The compound also registered a double positive events in assay [6] of 69.5%. Also, the vesicle binding response in assay [6] is 107% (inactive). In addition, the inhibition in assay [7] was 2.55% (inactive); in assay [11], -4.29% (inactive); in [15], 8% (inactive). Further, the superoxide response (% of plate) in assay [8] is 53.3% (active). For the same compound, the aptamer binding inhibition in assay [9] is 0% (inactive). Also, the response was -5.75% (inactive) in assay [10] and -0.27% (inactive) in assay [12]. For the same compound, the binding (% of control) in [13] is 102% (inactive). The efflux inhibition (fraction of control) in assay [14] is -0.38 (inactive). In [16], the differentiation response was -5.68% (inactive).
